Results on nine compounds are retold here after PubChem BioAssay (NCI).

Among the test systems are SR leukemia; RPMI-8226 leukemia; OVCAR-8 ovarian; OVCAR-5 ovarian; OVCAR-4 ovarian; SK-OV-3 ovarian; IGROV1 ovarian; OVCAR-3 ovarian; HS 578T breast; NCI/ADR-RES ovarian; T-47D breast; BT-549 breast; MDA-MB-435 melanoma; SW-620 colon; MCF7 breast; HCT-116 colon; HCC-2998 colon; KM12 colon.
Common to all, as to assay: NCI-60 one-dose screen, 48 h (100 = growth as untreated, 0 = no growth, -100 = all killed)
What all share (conditions): 10 µM unless noted

The panel holds about 83,000 compounds, 20% with a hit somewhere; the sample as a whole holds those more often.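 Step 1: grow cells in 96-well plates. Step 2: add test compound at a single concentration. Step 3: incubate 48 h. Step 4: record percent growth.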 A number with no mark means an inactive call. Activity calls are given as the source filed them. Rule for the calls: active = growth percent below 10; inactive = the rest.

For the compound `COc1ccc(-c2cc(/C=C3\C(=O)Nc4ccc(Cl)cc43)[nH]n2)cc1`, the growth in the experiment on SR leukemia is 10.6%; in the experiment on RPMI-8226 leukemia it was 61.6%; in the experiment on OVCAR-8 ovarian, 67.5%; in the experiment on OVCAR-5 ovarian it was 92.5%; with OVCAR-4 ovarian, 101%; with SK-OV-3 ovarian it was 60%. Further, the growth was 17.7% with IGROV1 ovarian; 31.6% in the experiment on OVCAR-3 ovarian; 68.6% with HS 578T breast; 34.2% with NCI/ADR-RES ovarian; 47.4% in the experiment on T-47D breast; 55.4% in the experiment on BT-549 breast. Moreover, the growth in the experiment with MDA-MB-435 melanoma is -27.4% (active); with SW-620 colon, 26.9%; in the experiment on MCF7 breast it was 17%; in the experiment with HCT-116 colon it was 26.8%; in the experiment on HCC-2998 colon, 94.3%.
With `CC(C)Oc1nc2c(c(=O)n(C)c(=O)n2C)n1C`, the growth was 104% in the experiment on SR leukemia; 105% in the experiment on RPMI-8226 leukemia; 103% with OVCAR-8 ovarian; 106% in the experiment on OVCAR-5 ovarian; 115% in the experiment on OVCAR-4 ovarian; 102% in the experiment on SK-OV-3 ovarian. Moreover, the growth in the experiment on IGROV1 ovarian was 102%; with OVCAR-3 ovarian, 110%; in the experiment with HS 578T breast, 116%; in the experiment on NCI/ADR-RES ovarian it was 98.1%; in the experiment with T-47D breast it was 90.3%; with BT-549 breast, 109%. Moreover, the growth in the experiment on MDA-MB-435 melanoma was 105%; with SW-620 colon it was 102%; in the experiment with MCF7 breast, 95.2%; with HCT-116 colon, 101%; in the experiment on HCC-2998 colon it was 101%.
In the case of `COc1cccc(-c2cn3c(ccc4ccccc43)n2)c1`, the growth in the experiment with SR leukemia was 31.9%; with RPMI-8226 leukemia, 31.8%; in the experiment with OVCAR-8 ovarian, 45.7%; in the experiment on OVCAR-5 ovarian it was 52.7%; in the experiment on OVCAR-4 ovarian it was 61.6%; in the experiment with SK-OV-3 ovarian, 45.7%. In addition, the growth in the experiment with IGROV1 ovarian is 41.2%; with OVCAR-3 ovarian, 16.7%; with HS 578T breast, 21.6%; in the experiment on NCI/ADR-RES ovarian, 15%; in the experiment on T-47D breast it was 46.1%; in the experiment on BT-549 breast, 37.8%. Also, the growth with MDA-MB-435 melanoma is -25.6% (active); with SW-620 colon it was 26.2%; in the experiment on MCF7 breast it was 17.4%; in the experiment with HCT-116 colon, 40.6%; with HCC-2998 colon it was 68.8%.
With `CCCCCCCCCCCCNC(=O)[C@H]1CSC(c2ccc(OC)c(F)c2)N1` (some centres undefined), the growth was -50.9% (active) in the experiment on SR leukemia; -53.3% (active) in the experiment on RPMI-8226 leukemia; -51.1% (active) in the experiment with OVCAR-8 ovarian; -98.6% (active) in the experiment with OVCAR-5 ovarian; -96.6% (active) in the experiment with OVCAR-4 ovarian; -98.1% (active) in the experiment on SK-OV-3 ovarian. Moreover, the growth was -76% (active) with IGROV1 ovarian; -91.9% (active) with OVCAR-3 ovarian; -49.6% (active) in the experiment on HS 578T breast; -60.4% (active) in the experiment with NCI/ADR-RES ovarian; -68.9% (active) with T-47D breast; -84.3% (active) with BT-549 breast. Besides, the growth is -92% (active) in the experiment on MDA-MB-435 melanoma; -70.4% (active) in the experiment with SW-620 colon; -68.1% (active) in the experiment on MCF7 breast; -88.7% (active) in the experiment with HCT-116 colon; -83.6% (active) with HCC-2998 colon; -84.6% (active) with KM12 colon.
In the case of `O=C(O)c1ccccc1Nc1cccc(S(F)(F)(F)(F)F)c1`, the growth with SR leukemia is 99.1%; in the experiment with RPMI-8226 leukemia, 100%; in the experiment on OVCAR-8 ovarian it was 98.9%; with OVCAR-5 ovarian, 115%; in the experiment on OVCAR-4 ovarian it was 102%; with SK-OV-3 ovarian it was 87.4%. The growth in the experiment with IGROV1 ovarian is 99.8%; in the experiment with OVCAR-3 ovarian, 95%; in the experiment on HS 578T breast it was 99.2%; in the experiment on NCI/ADR-RES ovarian it was 106%; with T-47D breast it was 85.8%; with BT-549 breast it was 106%. In addition, the growth was 101% with MDA-MB-435 melanoma; 94% in the experiment with SW-620 colon; 93.1% in the experiment on MCF7 breast; 98.3% in the experiment on HCT-116 colon; 108% with HCC-2998 colon; 100% in the experiment with KM12 colon.
On to `CCCCCCNC(=O)Oc1ccc(/C(=C(\C)c2ccccc2)c2ccc(OCCN(CC)CC)cc2)cc1`, for which the growth is 1.65% (active) in the experiment on SR leukemia; 22.1% in the experiment on RPMI-8226 leukemia; 63.5% in the experiment on OVCAR-8 ovarian; 76.9% with OVCAR-5 ovarian; 64.4% in the experiment with OVCAR-4 ovarian; 74.3% in the experiment with SK-OV-3 ovarian. Also, the growth in the experiment on IGROV1 ovarian is 59.2%; in the experiment on OVCAR-3 ovarian it was 66.9%; in the experiment with HS 578T breast, 36.4%; in the experiment on NCI/ADR-RES ovarian it was 70.6%; with T-47D breast, 35.5%; in the experiment with BT-549 breast, 71.8%. The growth was 45.6% in the experiment on MDA-MB-435 melanoma; 18.8% in the experiment on SW-620 colon; 16.1% in the experiment on MCF7 breast; 30.2% in the experiment with HCT-116 colon; 60% with HCC-2998 colon; 37.8% with KM12 colon.
As for `CCCCCC(=O)N(CCCC)CCCC`, the growth in the experiment with SR leukemia is 95.5%; in the experiment on RPMI-8226 leukemia, 93.8%; with OVCAR-8 ovarian, 102%; with OVCAR-5 ovarian, 103%; in the experiment on OVCAR-4 ovarian, 84.6%; with SK-OV-3 ovarian it was 93.7%. The growth in the experiment with IGROV1 ovarian was 113%; in the experiment on OVCAR-3 ovarian, 120%; with HS 578T breast, 109%; with NCI/ADR-RES ovarian, 111%; in the experiment on T-47D breast it was 109%; with BT-549 breast it was 102%. For the same compound, the growth is 89.4% in the experiment on MDA-MB-435 melanoma; 117% in the experiment with SW-620 colon; 123% in the experiment with MCF7 breast; 108% in the experiment with HCT-116 colon; 111% with HCC-2998 colon; 109% with KM12 colon.
For the compound `Cc1ccc(S(=O)(=O)n2cc(-c3csc(-c4cn(C)c5ncccc45)n3)c3ccccc32)cc1`, the growth was 2.53% (active) in the experiment with SR leukemia; 71.1% with RPMI-8226 leukemia; 80.5% in the experiment on OVCAR-8 ovarian; 81.9% in the experiment on OVCAR-5 ovarian; 71.5% in the experiment on OVCAR-4 ovarian; 70.2% in the experiment on SK-OV-3 ovarian. Also, the growth in the experiment with IGROV1 ovarian was 56.3%; in the experiment with OVCAR-3 ovarian it was 30.3%; in the experiment with HS 578T breast it was 85.8%; with NCI/ADR-RES ovarian, 43.3%; with T-47D breast, 24.4%; in the experiment with BT-549 breast, 66.9%. The growth is 3.65% (active) with MDA-MB-435 melanoma; 40% in the experiment with SW-620 colon; 19.8% in the experiment on MCF7 breast; 36% with HCT-116 colon; 88.4% in the experiment with HCC-2998 colon; 29.3% in the experiment on KM12 colon.
Take `COC(=S)SCN(CSC(=S)OC)c1ccc(Cl)cc1`: the growth was 123% in the experiment on SR leukemia; 73.1% in the experiment with RPMI-8226 leukemia; 91.3% in the experiment with OVCAR-8 ovarian; 97.1% with OVCAR-5 ovarian; 87.6% in the experiment with OVCAR-4 ovarian; 91.6% with SK-OV-3 ovarian. In addition, the growth is 95.4% with IGROV1 ovarian; 104% in the experiment on OVCAR-3 ovarian; 88.4% in the experiment with HS 578T breast; 79.1% in the experiment on NCI/ADR-RES ovarian; 70.1% in the experiment with T-47D breast; 65.8% with BT-549 breast. The growth in the experiment on MDA-MB-435 melanoma is 95.3%; with SW-620 colon, 99.1%; in the experiment with MCF7 breast it was 73.5%; in the experiment on HCT-116 colon it was 79.7%; in the experiment on HCC-2998 colon, 100%; in the experiment with KM12 colon it was 98.2%.
